Compounds without any hit were thinned out: in the full panel of roughly 83,000, 20% have a hit.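 Growth was measured after 48 h exposure to one concentration of compound in 96-well plates. Values under 10 count as active.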 Values without a mark were called inactive. The source made the active and inactive calls.
How the values were obtained:
Test in all cases: NCI-60 one-dose screen, 48 h (100 = growth as untreated, 0 = no growth, -100 = all killed)
Details in all cases: 10 µM unless noted
HT29 colon = system: HT29 colon
SNB-75 CNS = system: SNB-75 CNS
SNB-19 CNS = system: SNB-19 CNS
U251 CNS = system: U251 CNS
PC-3 prostate = system: PC-3 prostate
UACC-62 melanoma = system: UACC-62 melanoma
LOX IMVI melanoma = system: LOX IMVI melanoma
SK-MEL-28 melanoma = system: SK-MEL-28 melanoma
SK-MEL-2 melanoma = system: SK-MEL-2 melanoma
EKVX NSCLC = system: EKVX NSCLC
SN12C renal = system: SN12C renal
UO-31 renal = system: UO-31 renal
TK-10 renal = system: TK-10 renal
ACHN renal = system: ACHN renal
CAKI-1 renal = system: CAKI-1 renal
A498 renal = system: A498 renal
CCRF-CEM leukemia = system: CCRF-CEM leukemia
MOLT-4 leukemia = system: MOLT-4 leukemia
SR leukemia = system: SR leukemia

COc1cc(C2CC(=O)Nc3c2cc(Br)c2ccccc32)cc(Br)c1OC (stereo not drawn)
growth (HT29 colon): 6.78% (active) | growth (SNB-75 CNS): -42.7% (active) | growth (SNB-19 CNS): 60.7% | growth (U251 CNS): 17.2% | growth (PC-3 prostate): 39% | growth (UACC-62 melanoma): 51.7% | growth (LOX IMVI melanoma): 28.3% | growth (SK-MEL-28 melanoma): 73% | growth (SK-MEL-2 melanoma): 58.7% | growth (EKVX NSCLC): 41.7% | growth (SN12C renal): 54.5% | growth (UO-31 renal): 0.792% (active) | growth (TK-10 renal): -7.53% (active) | growth (ACHN renal): 5.63% (active) | growth (CAKI-1 renal): 3.19% (active) | growth (A498 renal): -2.63% (active) | growth (CCRF-CEM leukemia): 11.1% | growth (MOLT-4 leukemia): 30.9% | growth (SR leukemia): -53.1% (active)

CCC1=C(c2ccc(OC)cc2)C(C)Oc2cc(OC(C)=O)ccc21 (stereo not drawn)
growth (HT29 colon): 102% | growth (SNB-75 CNS): 71.9% | growth (SNB-19 CNS): 88.6% | growth (U251 CNS): -0.227% (active) | growth (PC-3 prostate): 68.3% | growth (UACC-62 melanoma): 74% | growth (LOX IMVI melanoma): 90.6% | growth (SK-MEL-28 melanoma): 93.7% | growth (SK-MEL-2 melanoma): 89.7% | growth (EKVX NSCLC): 75% | growth (SN12C renal): 90.4% | growth (UO-31 renal): 88.6% | growth (ACHN renal): 88% | growth (CAKI-1 renal): 74.9% | growth (CCRF-CEM leukemia): 63.5% | growth (MOLT-4 leukemia): 76.7% | growth (SR leukemia): 53%

CCOc1cccc(C2CC(=O)Nc3cc4c(cc32)OCO4)c1 (stereo not drawn)
growth (HT29 colon): 89.1% | growth (SNB-75 CNS): 104% | growth (SNB-19 CNS): 100% | growth (U251 CNS): 85.1% | growth (PC-3 prostate): 81.7% | growth (UACC-62 melanoma): 90.9% | growth (LOX IMVI melanoma): 93.8% | growth (SK-MEL-28 melanoma): 99.9% | growth (SK-MEL-2 melanoma): 83.1% | growth (EKVX NSCLC): 83.8% | growth (SN12C renal): 104% | growth (UO-31 renal): 68.6% | growth (TK-10 renal): 86.2% | growth (ACHN renal): 89.7% | growth (CAKI-1 renal): 64% | growth (A498 renal): 66.5% | growth (CCRF-CEM leukemia): 72.7% | growth (MOLT-4 leukemia): 78.2% | growth (SR leukemia): 57.5%

Oc1[nH]c2ccccc2c1/C=c1/ccc2c(c1)N=C(c1cc(F)cc(F)c1)N=2
growth (HT29 colon): 57.6% | growth (SNB-75 CNS): 51.6% | growth (SNB-19 CNS): 67.9% | growth (U251 CNS): 53% | growth (PC-3 prostate): 26.2% | growth (UACC-62 melanoma): 58.2% | growth (LOX IMVI melanoma): 52% | growth (SK-MEL-28 melanoma): 77.4% | growth (SK-MEL-2 melanoma): 41.2% | growth (EKVX NSCLC): 70.7% | growth (SN12C renal): 68.2% | growth (UO-31 renal): 60.2% | growth (TK-10 renal): 114% | growth (ACHN renal): 50.9% | growth (CAKI-1 renal): 52.1% | growth (A498 renal): 60.5% | growth (CCRF-CEM leukemia): -3.33% (active) | growth (MOLT-4 leukemia): 21% | growth (SR leukemia): 19.9%

C=CCCCCCCCCC(=O)[O][Sn]([CH2]CCC)([CH2]CCC)[CH2]CCC
growth (HT29 colon): -76.3% (active) | growth (SNB-75 CNS): -98.2% (active) | growth (SNB-19 CNS): -79.2% (active) | growth (U251 CNS): -74% (active) | growth (PC-3 prostate): -93.5% (active) | growth (UACC-62 melanoma): -90.4% (active) | growth (LOX IMVI melanoma): -90.9% (active) | growth (SK-MEL-28 melanoma): -93.5% (active) | growth (SK-MEL-2 melanoma): -71.2% (active) | growth (EKVX NSCLC): -55.1% (active) | growth (SN12C renal): -82% (active) | growth (UO-31 renal): -88.7% (active) | growth (ACHN renal): -99.6% (active) | growth (CAKI-1 renal): -89.4% (active) | growth (A498 renal): -97.3% (active) | growth (MOLT-4 leukemia): 4.17% (active) | growth (SR leukemia): 8.68% (active)

CCN1C2=C(SC(=S)C1=C1SC(C(=O)OC)=C(C(=O)OC)S1)SC(=Nc1ccc(OC)cc1)C2=O
growth (HT29 colon): -6.07% (active) | growth (SNB-75 CNS): -16.1% (active) | growth (SNB-19 CNS): 4.72% (active) | growth (U251 CNS): -32.5% (active) | growth (PC-3 prostate): 2.92% (active) | growth (UACC-62 melanoma): -76.8% (active) | growth (LOX IMVI melanoma): -72.1% (active) | growth (SK-MEL-28 melanoma): -55% (active) | growth (SK-MEL-2 melanoma): -5.85% (active) | growth (EKVX NSCLC): 34.7% | growth (SN12C renal): -11.8% (active) | growth (UO-31 renal): -73% (active) | growth (TK-10 renal): 30.3% | growth (ACHN renal): -74.3% (active) | growth (CAKI-1 renal): -38.4% (active) | growth (A498 renal): 46% | growth (CCRF-CEM leukemia): 4.67% (active) | growth (MOLT-4 leukemia): 13.2% | growth (SR leukemia): 19.2%

Fc1ccc([C@@H]2CCNC[C@H]2COc2ccc3c(c2)OCO3)cc1
growth (HT29 colon): 14.9% | growth (SNB-75 CNS): 57.6% | growth (SNB-19 CNS): 80.2% | growth (U251 CNS): 70.3% | growth (PC-3 prostate): 53.6% | growth (UACC-62 melanoma): 57.5% | growth (LOX IMVI melanoma): 42.9% | growth (SK-MEL-28 melanoma): 94.4% | growth (SK-MEL-2 melanoma): 83.8% | growth (EKVX NSCLC): 77.3% | growth (SN12C renal): 58.6% | growth (UO-31 renal): 40.4% | growth (TK-10 renal): 58.4% | growth (ACHN renal): 67% | growth (CAKI-1 renal): 67% | growth (A498 renal): 86.1% | growth (CCRF-CEM leukemia): 60.6% | growth (MOLT-4 leukemia): 68.3%

O=C1/C(=N/O)CCc2ccccc21
growth (HT29 colon): 101% | growth (SNB-75 CNS): 82.2% | growth (SNB-19 CNS): 100% | growth (U251 CNS): 103% | growth (PC-3 prostate): 59.8% | growth (UACC-62 melanoma): 87.6% | growth (LOX IMVI melanoma): 76.5% | growth (SK-MEL-28 melanoma): 121% | growth (SK-MEL-2 melanoma): 113% | growth (EKVX NSCLC): 88.8% | growth (SN12C renal): 96.1% | growth (UO-31 renal): 66.4% | growth (ACHN renal): 88.9% | growth (CAKI-1 renal): 102% | growth (CCRF-CEM leukemia): 4.19% (active) | growth (SR leukemia): 113%

C[C@]12C[C@H](O)[C@H]3[C@@H](CCC4=CC(=O)CC[C@@]43C)[C@@H]1CC[C@@H]2C(=O)CO
growth (HT29 colon): 108% | growth (SNB-75 CNS): 78.5% | growth (SNB-19 CNS): 95.6% | growth (U251 CNS): 93.5% | growth (PC-3 prostate): 97.3% | growth (UACC-62 melanoma): 91.4% | growth (LOX IMVI melanoma): 97.7% | growth (SK-MEL-28 melanoma): 102% | growth (SK-MEL-2 melanoma): 93.4% | growth (EKVX NSCLC): 80.7% | growth (SN12C renal): 79.9% | growth (UO-31 renal): 89.6% | growth (TK-10 renal): 108% | growth (ACHN renal): 95.8% | growth (CAKI-1 renal): 101% | growth (A498 renal): 43.5% | growth (CCRF-CEM leukemia): 78.1% | growth (MOLT-4 leukemia): 116% | growth (SR leukemia): 111%
